Experimental data from PubChem BioAssay AID540256 (National Center for Advancing Translational Sciences (NCATS), 2011).
Among all 300,000 compounds or so, about 3,700 (1.2%) were called active. Inconclusive results (about 20%) are left out. The call rests on the fitted dose curve; tested in HEK293 cells. Shown is part of a subset that was picked to be rich in actives. A call without a number means that no potency is given here.

assay: qHTS for Inhibitors of binding or entry into cells for Lassa Virus; settings: Lassa virus pseudotype entry inhibition, cell reporter; series mostly up to 37.9 µM; further: nearly all actives have a fitted effect of over 50% in size
Potency means the concentration at half of the fitted maximal effect.

| SMILES | Potency |
| --- | --- |
| COc1ccccc1N1CCN(c2nc(C)cc(=O)[nH]2)CC1 | inactive |
| CC/C(=C\c1ccc(Cl)cc1)c1ccncc1 | inactive |
| O=C(CSc1nc2ccccc2c(=O)n1CCCO)N1CCc2ccccc21 | inactive |
| O=C1c2ccccc2C(=O)c2c1cccc2N1CCN(C/C=C/c2ccccc2)CC1 | inactive |
| COc1cc2c(cc1OC)C(Cc1cc(OC)c(OC)cc1[N+](=O)[O-])=NCC2 | inactive |
| COc1ccc(CS(=O)/C(Cl)=C(/Cl)C(=O)Nc2ccc(OC)nc2)cc1 (stereo not given) | 3.98 µM (active) |
| O=C(COc1cccnc1[N+](=O)[O-])Nc1ccc(Cl)cc1F | inactive |
| CCCCCCn1c(CN2CCCCC2)nc2c1c(=O)n(C)c(=O)n2C | inactive |
| CC(Nc1nc(N2CCOCC2)nc2ccccc12)c1ccccc1 (stereo not given) | inactive |
| COc1ccccc1N1CC(C(=O)Nc2nnc(SCC(=O)NCC3CCCO3)s2)CC1=O (stereo not given) | inactive |
| Cc1[nH]c2ccccc2c1C(=O)C(C)Sc1nnc(C2CC2)o1 (stereo not given) | inactive |
| Cc1cccc2cc3c(N)c(C(=O)N4CCCc5ccccc54)sc3nc12 | 2.82 µM (active) |
| COCC(C)n1c(SCc2ccc(C(=O)OC)o2)nc2ccccc2c1=O (stereo not given) | 10.3 µM (active) |
| Cc1nc(C)c(C(=O)N(c2ccc(C)c(C)c2)C(C(=O)NCc2ccco2)c2ccccc2)s1 (stereo not given) | 4.61 µM (active) |
| COc1ccccc1C(=O)Nc1ccccc1C(=O)Nc1ccccc1 | inactive |
| CCNC(=S)N1CCN(S(=O)(=O)c2ccc(Cl)s2)CC1 | inactive |
| O=C(Nc1ccn(Cc2ccccc2)n1)c1n[nH]c([N+](=O)[O-])c1Cl | 7.31 µM (active) |
| CCOc1cc2ccccc2cc1C(=O)Nc1ccccn1 | inactive |
| CN(O)C(=S)c1ccccc1 | 6.31 µM (active) |
| Cc1ccc(C)c(OCCC(=O)OCC(=O)NC(=O)NCc2ccccc2)c1 | inactive |
| O=C(NCC(c1ccco1)S(=O)(=O)c1cccs1)c1ccc(F)cc1 (stereo not given) | inactive |
| O=C1C2C3C=CC(C3)C2C(=O)N1c1ncc([N+](=O)[O-])s1 (stereo not given) | inactive |
| Cc1ccc2nc(NC(=O)C3CSC4(C)CCC(=O)N34)sc2c1 (stereo not given) | inactive |
| Fc1cc(Br)ccc1NC(=S)Nc1cccnc1 | inactive |
| COc1ccc(CNC(=O)/C(C#N)=C/c2cccc(OC)c2OC)cc1 | 3.55 µM (active) |
| Cn1cc(/C=C/c2nc3ccccc3c(=O)n2-c2cccc([N+](=O)[O-])c2)c2ccccc21 | inactive |
| Cc1nc(N2CCOCC2)c2c(C)c(C(=O)Nc3ccc(C(F)(F)F)cc3)sc2n1 | 2.24 µM (active) |

| SMILES | Potency |
| --- | --- |
| Cc1ccc(S(=O)(=O)N/N=C(\c2ccccc2)C2CC2)cc1 | inactive |
| CCn1cc(C(=O)NCc2ccccc2)c(=O)c2cc(S(=O)(=O)N3CCCCC3)ccc21 | inactive |
| O=C(Nc1ccc2ccccc2c1)Nc1ccc2snnc2c1 | 12.6 µM (active) |
| Cc1cc2occ(CC(=O)NNC(=O)c3ccccc3F)c2cc1C | inactive |
| CC(C)(C)c1ccc(C(=O)NCCn2c(N)c(C#N)c3nc4ccccc4nc32)cc1 | inactive |
| Cc1ccc2nc(CNC(=O)c3ccccc3)[nH]c2c1 | inactive |
| Cc1ccc(-c2csc(NC(=O)c3cnccn3)n2)cc1C | inactive |
| O=C(c1ccc(N2CCOCC2)c([N+](=O)[O-])c1)N1CCN(c2ccccc2F)CC1 | inactive |
| COc1cccc(/C=N/Nc2ncc(C(F)(F)F)cc2Cl)c1O | 7.94 µM (active) |
| COc1ccc(OC)c(Cc2nnc(CCC(=O)NC3CCCC3)o2)c1 | inactive |
| COC(=O)c1cnn(-c2ccc(C(=O)Nc3ccc(OC(F)(F)F)cc3)cc2)c1N | inactive |
| COC(=O)C(C)Sc1nc2c(c(=O)n(C)c(=O)n2C)n1Cc1cccc(C)c1 (stereo not given) | inactive |
| Cc1cccc(C(=O)NNC(=O)CSc2nnc(C(C)C)n2C)c1 | inactive |
| O=C(Cc1ccc(S(=O)(=O)N2CCOCC2)s1)Nc1ccc(Br)c(C(F)(F)F)c1 | inactive |
| CCOC(=O)N1CCN(C(=O)COc2ccc(Br)cc2)CC1 | inactive |
| O=C(/C=C/c1cccc([N+](=O)[O-])c1)OCC(=O)N1CCOCC1 | inactive |
| COc1cc(NC(=O)CSc2ccc(-c3cccnc3)nn2)cc(OC)c1 | inactive |
| CCOc1ncccc1C(=O)Nc1ccc2c(c1)OCCO2 | inactive |
| O=C1CC(c2ccccc2)C(c2ccccc2)=NN1 (stereo not given) | inactive |
| CCc1ccc(C(CNc2nc(C(F)(F)F)nc3ccccc23)N(C)C)cc1 (stereo not given) | 10 µM (active) |
| COc1ccc(OCCCC(=O)NCCc2ccccc2)cc1 | inactive |
| O=C(c1ccc(F)cc1)N1CCC(C(=O)N2CCN(S(=O)(=O)c3ccccc3Br)CC2)CC1 | inactive |
| CC/C(=C(/c1ccccc1)c1ccc(OCC[N+](C)(C)C)cc1)c1ccccc1 | inactive |
| O=C(NC1CC(=O)N(c2ccccc2)C1)c1ccco1 (stereo not given) | inactive |
| COc1ccc(-c2cc(=O)oc3cc(OC(C)C(=O)Nc4ccc(CN5CCOCC5)cc4)ccc23)cc1 (stereo not given) | inactive |
| COc1ccc(C(=O)Nc2ccccc2C(=O)N/N=C/c2ccc(O)c(OC)c2)cc1 | 0.355 µM (active) |
| COc1ccc(C2=NOC3(CC(=O)N(c4ccc(C)cc4)C3=O)C2)cc1 (stereo not given) | inactive |

| SMILES | Potency |
| --- | --- |
| Cc1ccc(-c2csc(NC(=O)Cc3cccs3)n2)cc1C | 15.8 µM (active) |
| CCOc1ccc(CNC(=O)CCc2c(C)nn(-c3ccc(N4CCCCC4)nn3)c2C)cc1 | inactive |
| C=CCNC(=O)c1ccc(C)c(Br)c1 | inactive |
| Cc1c(C)c2c(OCC(=O)NCCCO)cc3c(c2oc1=O)CCC(C)(C)O3 | inactive |
| CC(C)c1ccc(S(=O)(=O)N2CCN(C(=O)CN3C(=O)NC(C)(c4ccccc4)C3=O)CC2)cc1 (stereo not given) | inactive |
| CC1CCC2CCCCC2N1C(=O)c1cc([N+](=O)[O-])cc([N+](=O)[O-])c1 (stereo not given) | inactive |
| O=c1[nH]c(CN2CCOCC2)nc2cc(Cl)ccc12 | inactive |
| COC(=O)c1ccc(CSc2ccccc2C)o1 | inactive |
| CC(=NNC(=S)N1CCCCCC1)c1ccccn1 | 0.316 µM (active) |
| CCC(=O)OCCNc1nc(-c2ccccc2)nc2ccccc12 | inactive |
| COc1ccc(Nc2nc(-c3ccccc3)cs2)cc1 | 20.6 µM (active) |
| COc1cccc(NC(=O)c2ccc3c(SCC(=O)O)c4c(nc3c2)CCCC4)c1 | inactive |
| O=C(CC(=O)c1cccnc1)c1ccccc1 | inactive |
| Cc1ccccc1NC(=O)NNC(=O)OC(C)(C)C | inactive |
| COc1cccc(Nc2ncccc2C(=O)O)c1 | inactive |
| COc1ccc(C(=O)NCC(c2ccco2)N2CCc3ccccc32)cc1OC (stereo not given) | inactive |
| CCOC(=O)CCC(NC(=O)c1ccc(CNc2nc3cc(C(F)(F)F)ccc3nc2C(=O)OCC)cc1)C(=O)OCC (stereo not given) | inactive |
| O=C(CSc1nc2[nH]ncc2c(=O)n1-c1ccccc1)N1CCCc2ccccc21 | inactive |
| O=C(CSc1nnnn1C1CCCC1)N1CCCCC1 | inactive |
| Cc1cc(Cl)nc(NC(=O)Nc2cccc(Cl)c2)n1 | inactive |
| Cc1c(Cl)cccc1NC(=S)NCc1ccc2c(c1)OCO2 | inactive |
| CS(=O)(=O)c1ccc2nc(NC(=O)c3ccc(N4CCCC4=O)cc3)sc2c1 | inactive |
| N#Cc1c(N)n(CCOC(=O)c2ccc(Cl)cc2)c2nc3ccccc3nc12 | inactive |
| O=C(Nc1ccc(-c2nc3cc(NC(=O)c4ccccc4Cl)ccc3o2)cc1)c1ccccc1Cl | inactive |
| Cc1ccc(-c2nn(-c3ccc(F)cc3)cc2C(=O)NCC(c2cccs2)N2CCOCC2)cc1 (stereo not given) | inactive |
| COc1cc2c(cc1OC)CN(C(=O)c1cc(S(=O)(=O)N3CCCCC3)ccc1Cl)CC2 | inactive |
| COc1ccccc1-c1c(C)nn2c(C)c(C(C)=O)cnc12 | inactive |

| SMILES | Potency |
| --- | --- |
| CCC(=O)c1ccc(OC(=O)/C=C/c2cc(OC)c(OC)c(OC)c2)cc1 | inactive |
| O=C1NC(=O)C(CCc2ccccc2)(c2ccccc2)N1 (stereo not given) | inactive |
| C/C(=N\NC(=O)c1cc(-c2ccc(O)cc2)nc2ccccc12)c1cccnc1 | inactive |
| O=C(COC(=O)c1ccc(F)cc1)Nc1nc2ccc([N+](=O)[O-])cc2s1 | inactive |
| COC(=O)C=C[C@H]1c2ccccc2[C@@H](OC)[C@@H]1C | inactive |
| Cc1cc(C)nc(Nc2n[nH]c(-c3ccccc3N)n2)n1 | 6.31 µM (active) |
| C=CCN(CC=C)S(=O)(=O)c1ccc(C(=O)Nc2nc3c(s2)CCc2ccccc2-3)cc1 | 3.16 µM (active) |
| CCc1cccc(C)c1NC(=S)N(CCCN1CCN(C)CC1)Cc1cccs1 | inactive |
| S=C(NN=C1CCN(Cc2ccccc2)CC1)NC1CCCCC1 | inactive |
| O=c1c2c(nc3cc(-c4cccc(Cl)c4)[nH]n13)CCCC2 | 4.47 µM (active) |
| CCOc1ccc(-n2c(O)c(/C=N/Nc3nnc(C)c(=O)[nH]3)c3ccccc3c2=O)cc1 | inactive |
| CC(C)(C)c1ccc(C(=O)NCC(c2ccco2)S(=O)(=O)c2ccc(F)cc2)cc1 (stereo not given) | 12.6 µM (active) |
| CC1=CCC2C(=O)N(c3cccc(C(=O)NC(C)c4ccccc4)c3)C(=O)C2C1 (stereo not given) | inactive |
| CN(C(=O)CSc1cccc[n+]1[O-])C1CCCCC1 | inactive |
| O=C(Nc1ccc(NC(=O)c2ccccc2F)cc1)c1ccccc1F | inactive |
| Cc1ccc(OCC(=O)N/N=C\c2ccco2)c(C)c1 | inactive |
| c1ccc2c(c1)C(=NC1CCCCC1)NC2=NC1CCCCC1 | 13 µM (active) |
| COc1ccc(OC)c(Cc2cnc3nc(N)nc(N)c3c2C)c1 | 0.251 µM (active) |
| Cc1ccc(OC(=O)c2cc3ccccc3o2)cc1 | inactive |
| CCOC(=O)C1CCCN(C(=O)C2CCN(S(=O)(=O)c3ccc(Cl)c(C(F)(F)F)c3)CC2)C1 (stereo not given) | inactive |
| O=[N+]([O-])c1cc(Br)c(O)c(/C=N/Nc2nc3ccccc3s2)c1 | inactive |
| O=C(COc1ccccc1Cl)Nc1ccc2nc(SCC(=O)N3CCCC3)sc2c1 | inactive |
| CCn1c(=S)[nH]c2cc(S(=O)(=O)N3CCOCC3)ccc21 | inactive |
| CCOC(=O)N1CCC(NC(=O)c2cnn(-c3cccc(C)c3)c2C2CCN(C(=O)OC(C)(C)C)CC2)CC1 | inactive |
